Growth inhibition data for nine compounds are collected here from PubChem BioAssay (NCI).

Each structure is given as a SMILES string. This is part of a sample that, as a whole, favours compounds with a hit. Of some 79,000 tested, about 15% had one in any assay. Unmarked numbers belong to inactive results. Activity calls are given as the source filed them. No stated cut-off is given here; in the data, active means growth inhibition above about 70%; inactive means the rest.

Assay [1] is described as follows: NCI Yeast Anticancer Drug Screen. Data for the rad50 strain (AID 155).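 Further: 0% = growth of vehicle-only cultures of the same strain.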 Particulars: S. cerevisiae rad50 strain growth inhibition, active compounds read high. Summed up:
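DNA repair mutant yeast, compound exposure, growth read-out; inhibition is taken relative to vehicle.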

Assay [2] can be described thus: NCI Yeast Anticancer Drug Screen. Data for the mec2-1 strain (AID 157). Particulars: S. cerevisiae mec2-1 strain, active compounds read high. An outline of the steps:
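Growth inhibition is read against vehicle-treated controls after compound exposure of the mec2-1 yeast strain, which is defective in DNA damage repair or cell cycle control.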

Assay [3] is described as follows: NCI Yeast Anticancer Drug Screen. Data for the sgs1 mgt1 strain (AID 161).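 Further: 0% = growth of cultures given vehicle only.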 The settings on record: S. cerevisiae sgs1 mgt1 strain, active compounds read high. Summed up:
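Compounds are added to genetically altered yeast, and growth is compared with cultures given vehicle alone to give percent inhibition.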

The nature of assay [4]: NCI Yeast Anticancer Drug Screen. Data for the cln2 rad14 strain (AID 165).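 Further: 0% = growth equal to vehicle treated cultures.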 Particulars: S. cerevisiae cln2 rad14 strain, active compounds read high. An outline of the steps: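 Growth inhibition, relative to vehicle-treated controls, is the read-out. The test organism is a yeast strain with defined genetic alterations, cln2 rad14.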
Assay [5] is described as follows: NCI Yeast Anticancer Drug Screen. Data for the bub3 strain (AID 167). The settings on record: S. cerevisiae bub3 mutant strain, active compounds read high. Summed up: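 In this screen, a yeast mutant lacking normal mitotic checkpoint function is challenged with compound. Relative growth versus vehicle gives the inhibition value.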
Assay [6] can be described thus: NCI Yeast Anticancer Drug Screen. Data for the mlh1 rad18 strain (AID 175). The settings on record: S. cerevisiae mlh1 rad18 strain growth inhibition, active compounds read high. An outline of the steps: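 Cells of a genetically altered yeast strain, deficient in DNA damage repair, were treated with compound. Their growth was then compared with that of vehicle-treated cultures to give inhibition.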

Where [7] appears, read: at 5.0 µM (retest, dose inferred, filed as 0.5).
The mark [8] stands for this setting: at 50.0 µM (retest, dose inferred, filed as 5.0).

For the compound `COc1ccccc1C1SC(c2ccccc2)(c2ccccc2)OC1=O` (configuration not stated), the growth inhibition in assay [1] (setting [7]) was -2%; in assay [1] (setting [8]) it was -9%; in assay [1] (at 50.0 µM), 84.6% (active); in assay [2] (setting [7]), -2%; in assay [2] (setting [8]), -4%; in assay [2] (at 50.0 µM) it was 50.1%. Further, the growth inhibition is 12% in assay [3] (setting [7]); -2% in assay [3] (setting [8]); 80.2% (active) in assay [3] (at 50.0 µM); -2% in assay [4] (setting [7]); -7% in assay [4] (setting [8]); 84.8% (active) in assay [4] (at 50.0 µM). Also, the growth inhibition in assay [5] (setting [7]) was -1%; in assay [5] (setting [8]), 16%; in assay [5] (at 50.0 µM) it was 85.9% (active); in assay [6] (setting [7]), 0%; in assay [6] (setting [8]), -6%; in assay [6] (at 50.0 µM) it was 80.9% (active).

Regarding `C#CC(NCCC(C)CC(C)(C)C)C(C)C` (configuration not stated), the growth inhibition in assay [1] (setting [7]) was -4%; in assay [1] (setting [8]), -62%; in assay [1] (at 50.0 µM), 83.3% (active); in assay [2] (setting [7]) it was 2%; in assay [2] (setting [8]), -31%; in assay [2] (at 50.0 µM), 36.2%. For the same compound, the growth inhibition in assay [3] (setting [7]) is -3%; in assay [3] (setting [8]), -22%; in assay [3] (at 50.0 µM) it was 87.7% (active); in assay [4] (setting [7]), -2%; in assay [4] (setting [8]), -14%; in assay [4] (at 50.0 µM), 21.4%. Moreover, the growth inhibition in assay [5] (setting [7]) is -14%; in assay [5] (setting [8]), -68%; in assay [5] (at 50.0 µM), 29.6%; in assay [6] (setting [7]), -3%; in assay [6] (setting [8]), -43%; in assay [6] (at 50.0 µM), 65.2%.

Turning to `CCOC(=O)C(=O)Nc1ccc(Cl)cc1Cl`, the growth inhibition was -12% in assay [1] (setting [7]); -1% in assay [1] (setting [8]); -1.5% in assay [1] (at 50.0 µM); -12% in assay [2] (setting [7]); -5% in assay [2] (setting [8]); -10.3% in assay [2] (at 50.0 µM). The growth inhibition is -1% in assay [3] (setting [7]); -2% in assay [3] (setting [8]); -2.25% in assay [3] (at 50.0 µM); 14% in assay [4] (setting [7]); 34% in assay [4] (setting [8]); -1.75% in assay [4] (at 50.0 µM). Moreover, the growth inhibition in assay [5] (setting [7]) was 10%; in assay [5] (setting [8]) it was -10%; in assay [5] (at 50.0 µM), 10.6%; in assay [6] (setting [7]), 1%; in assay [6] (setting [8]) it was 7%; in assay [6] (at 50.0 µM), 19.1%.

With `CN(C)CCC(=O)C(=Cc1cc(Cl)cc(Cl)c1)C(=O)CCN(C)C`, the growth inhibition was 2% in assay [1] (setting [7]); 98% (active) in assay [1] (setting [8]); 96.3% (active) in assay [1] (at 50.0 µM); -19% in assay [2] (setting [7]); 99% (active) in assay [2] (setting [8]); 99% (active) in assay [2] (at 50.0 µM). Also, the growth inhibition in assay [3] (setting [7]) is 12%; in assay [3] (setting [8]) it was 99% (active); in assay [3] (at 50.0 µM) it was 85.2% (active); in assay [4] (setting [7]), 0%; in assay [4] (setting [8]), 98% (active); in assay [4] (at 50.0 µM), 40.6%. The growth inhibition in assay [5] (setting [7]) was -8%; in assay [5] (setting [8]), 98% (active); in assay [5] (at 50.0 µM), 97.8% (active); in assay [6] (setting [7]), -4%; in assay [6] (setting [8]) it was 97% (active); in assay [6] (at 50.0 µM) it was 97.5% (active).

For `Clc1ccc(-c2noc(CN3CCCCC3)n2)cc1`, the growth inhibition in assay [1] (setting [7]) was 10%; in assay [1] (setting [8]), 38%; in assay [1] (at 50.0 µM), 66%; in assay [2] (setting [7]) it was 0%; in assay [2] (setting [8]), 24%; in assay [2] (at 50.0 µM) it was 15.2%. The growth inhibition is 2% in assay [3] (setting [7]); 62% in assay [3] (setting [8]); 49.6% in assay [3] (at 50.0 µM); -7% in assay [4] (setting [7]); 21% in assay [4] (setting [8]); 73.3% (active) in assay [4] (at 50.0 µM). Further, the growth inhibition is -1% in assay [5] (setting [7]); 25% in assay [5] (setting [8]); 71.9% (active) in assay [5] (at 50.0 µM); -4% in assay [6] (setting [7]); 24% in assay [6] (setting [8]); 67.3% in assay [6] (at 50.0 µM).

Take `O=C(O)CCSSCCCCCS(=O)O`: the growth inhibition in assay [1] (setting [7]) is -5%; in assay [1] (setting [8]), -4%; in assay [1] (at 50.0 µM) it was 54.9%; in assay [2] (setting [7]), 4%; in assay [2] (setting [8]), 10%; in assay [2] (at 50.0 µM), -1.9%. The growth inhibition is -1% in assay [3] (setting [7]); 0% in assay [3] (setting [8]); 7.95% in assay [3] (at 50.0 µM); -10% in assay [4] (setting [7]); -22% in assay [4] (setting [8]); 1% in assay [4] (at 50.0 µM). Also, the growth inhibition in assay [5] (setting [7]) is -3%; in assay [5] (setting [8]), 9%; in assay [5] (at 50.0 µM) it was 13%; in assay [6] (setting [7]) it was 0%; in assay [6] (setting [8]) it was 9%; in assay [6] (at 50.0 µM) it was 13%.

With `NC(N)=N/N=C/c1ccc([N+](=O)[O-])o1`, the growth inhibition is 11% in assay [1] (setting [7]); 22% in assay [1] (setting [8]); 66% in assay [1] (at 50.0 µM); 4% in assay [2] (setting [7]); 13% in assay [2] (setting [8]); 49% in assay [2] (at 50.0 µM). The growth inhibition in assay [3] (setting [7]) is 3%; in assay [3] (setting [8]), 16%; in assay [3] (at 50.0 µM), 70.2% (active); in assay [4] (setting [7]) it was 3%; in assay [4] (setting [8]) it was 7%; in assay [4] (at 50.0 µM), 25.2%. The growth inhibition in assay [5] (setting [7]) is 6%; in assay [5] (setting [8]), 39%; in assay [5] (at 50.0 µM), 28.7%; in assay [6] (setting [7]) it was 10%; in assay [6] (setting [8]), 23%; in assay [6] (at 50.0 µM), 61.4%.

As to `CSC(SC)=C(C#N)C(=O)Nc1ccc(C)cc1`, the growth inhibition in assay [1] (setting [7]) was 25%; in assay [1] (setting [8]) it was 47%; in assay [1] (at 50.0 µM) it was 40.5%; in assay [2] (setting [7]), 10%; in assay [2] (setting [8]), 53%; in assay [2] (at 50.0 µM) it was 77.3% (active). Moreover, the growth inhibition was 37% in assay [3] (setting [7]); 55% in assay [3] (setting [8]); 73.4% (active) in assay [3] (at 50.0 µM); 36% in assay [4] (setting [7]); 37% in assay [4] (setting [8]); 29.3% in assay [4] (at 50.0 µM). Further, the growth inhibition is 50% in assay [5] (setting [7]); 53% in assay [5] (setting [8]); 89.7% (active) in assay [5] (at 50.0 µM); 8% in assay [6] (setting [7]); 8% in assay [6] (setting [8]); 83.8% (active) in assay [6] (at 50.0 µM).

As to `CC(C)c1ccc(C(=O)OC2CCCCC2)cc1`, the growth inhibition in assay [1] (setting [7]) is 7%; in assay [1] (setting [8]) it was 97% (active); in assay [1] (at 50.0 µM) it was 73.3% (active); in assay [2] (setting [7]) it was 8%; in assay [2] (setting [8]) it was 100% (active); in assay [2] (at 50.0 µM) it was 9.4%. Also, the growth inhibition in assay [3] (setting [7]) is 7%; in assay [3] (setting [8]) it was 96% (active); in assay [3] (at 50.0 µM), 46%; in assay [4] (setting [7]), 4%; in assay [4] (setting [8]) it was 98% (active); in assay [4] (at 50.0 µM) it was 58.1%. Moreover, the growth inhibition in assay [5] (setting [7]) was 1%; in assay [5] (setting [8]), 100% (active); in assay [5] (at 50.0 µM), 88.7% (active); in assay [6] (setting [7]) it was 2%; in assay [6] (setting [8]), 96% (active); in assay [6] (at 50.0 µM), 62.2%.
